# In publication PMC5540273 (PLoS ONE, 2017):
# Test system: CDK3
# Settings: concentration: 1 μM, replicates: in singlicate; n = 1
# 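Further: KINOMEscan kinase panel screen.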
row,SMILES,%Inh
1,COC(=O)c1c(-c2ccccc2)c2cc(C)ccc2c(=O)n1Cc1ccccc1,0%
2,CCc1ccc(-c2ccc3c(c2)-c2nn(C)cc2S(=O)(=O)N3C)cc1,0%
3,O=C(Nc1ccc2c(c1)OCO2)NC1CCN(c2ccnc(NCc3ccc(F)cc3)n2)CC1 [GSK1379859],0%
4,Cc1nnc(-c2ccc(C)c(-c3ccc(C(=O)O)cc3)c2)o1 [GW608005],0%
5,CCCNC(=O)Nc1ccc(Oc2ncnc3ccn(C)c23)cc1,0%
6,CCC(=O)c1c(-c2ccccc2)c2cc(Cl)ccc2c(=O)n1Cc1cc(C(=O)NC2CC2)n(C)n1,0%
7,COc1ccc(CNC(=O)NC2CCN(c3ccnc(Nc4ccc(F)cc4)n3)C2)cc1 (stereo not shown) [GSK1379706],20%
8,CCC(=O)c1c(-c2ccccc2)c2cc(Cl)ccc2c(=O)n1Cc1cc(S(C)(=O)=O)n(CC(F)F)n1,0%
9,COc1cccc(C2=C(Nc3cccc(C(=O)O)c3)C(=O)NC2=O)c1 [SB-390770],9%
10,COc1cc(OC)cc(-c2cc3cnc(N)nc3nc2NC(=O)NC(C)(C)C)c1,14%
11,Nc1ncnc2c1ncn2-c1cccc(F)c1 [SKF-97560],0%
12,CN1C(=O)C(Nc2ccccc2)=C(c2ccccc2)C1=O [SB-300079],12%
13,COc1cc2nccc(Nc3cccc(Oc4ccccc4)c3)c2cc1OC.Cl [GW284543],0%
14,COc1ccc(-c2coc3ccc(-c4nnc(SCc5cccc(C#N)c5)o4)cc23)cc1,0%
15,Cc1ccccc1COc1cc(-n2cnc3cc(Cl)ccc32)sc1C(N)=O [GW813349],0%
16,Nc1ncnc2c1ncn2-c1cccc2ccccc12 [SKF-97184],0%
17,COc1cc2nccc(Nc3ccc(OCc4ccc(NC(C)=O)cc4)cc3)c2cc1OC.Cl [GW440135],4%
18,O=C(Nc1n[nH]c2cc(-c3ccccc3F)ccc12)C1CC1 [SB-733371],7%
19,O=C(NCc1cccs1)c1cc(C(=O)c2c(Cl)cccc2Cl)c[nH]1 [GW823670],15%

row,SMILES,%Inh
1,COc1ccc(Nc2nccc(N3CCC(NS(=O)(=O)c4ccc(NC(C)=O)cc4)C3)n2)cc1 (stereo not shown) [GSK1379729],20%
2,COC(=O)c1c(-c2ccccc2)c2cc(Br)ccc2c(=O)n1Cc1ccc(S(C)(=O)=O)cc1,0%
3,COc1ccc(-c2cc3c(C)nc(N)nc3n([C@H]3CC[C@H](O)CC3)c2=O)cn1,8%
4,Nc1n[nH]c2nnc(-c3ccccc3)c(-c3ccccc3)c12 [GW554060],17%
5,CCS(=O)(=O)c1ccc(OC)c(Nc2ncc(-c3ccc(F)cc3)o2)c1.Cl [GW591947],0%
6,Nc1n[nH]c2ncc(-c3ccccc3)cc12 [SB-517081],26%
7,OCCCNc1nccc(-c2c(-c3cccc(C(F)(F)F)c3)nn3cc(C(F)(F)F)ccc23)n1 [GW630813],1%
8,CCc1nc(-c2cccc(C)c2)c(-c2ccncc2)s1,8%
9,CCC(=O)c1c(-c2ccccc2)c2cc(Cl)ccc2c(=O)n1Cc1cc(S(C)(=O)=O)n(CCC(C)(C)O)n1,2%
10,Cc1ccc(Oc2ccc(Nc3ncnc4cc[nH]c34)cc2C)cn1,0%
11,Nc1nccc2scc(-c3ccc4c(c3)CCN4C(=O)Cc3ccccc3)c12 [GSK2576924],9%
12,Cc1cccc(-c2nc(Nc3ccc4c(cnn4C)c3)c3ccccc3n2)n1 [GW876731],0%
13,COC(=O)c1c(-c2ccccc2)c2cc(Br)ccc2c(=O)n1Cc1ccc(NC(=O)CCC(=O)O)cc1,5%
14,COc1ccc(-c2cc3c(C)nc(N)nc3n([C@H]3CC[C@H](OCCO)CC3)c2=O)cn1,0%
15,O=C(Nc1n[nH]c2nc(-c3ccccc3)c(Br)cc12)C1CC1 [SB-708998],0%
16,COc1cc2ncn(-c3cc(OCCCc4ccccc4)c(C(N)=O)s3)c2cc1OC [GSK205189],1%
17,COc1cc(Nc2ccnc3ccc(C(F)(F)F)cc23)cc(OC)c1OC [GW577382],16%
18,Cc1ccc(-c2ccc3c(ccc4sc5c(c43)NC[C@@H](C)N=C5N(C)C)n2)cn1,0%
